Results taken from PubChem BioAssay (EPA / NIEHS).
Several values for one entry are separate records, joined by “and”; a condition that tells them apart may be missing. Identical values can stand only once. The source holds several records for some structures; these can differ, active in one and inactive in another. Activity calls are given as the source filed them. Rule for the calls: active = hit-call score of the fitted dose curve at least 0.9, where 1 is the maximum; inactive = score below 0.9.

Key:
[1] = read-out: Interleukin-6 (IL6), IL6 (gene 3569); assay: BSK_CASM3C_IL6: BioMAP Diversity Plus: CASM3C Assay for Interleukin-6 (IL6) Biomarker Activity for (AID 2283040); conditions: primary human coronary artery smooth muscle cells; actives raise or lower the signal
[2] = read-out: Tissue plasminogen activator (tPA), PLAT (gene 5327); assay: BSK_BE3C_tPA: BioMAP Diversity Plus: BE3C Assay for Tissue plasminogen activator (tPA) Biomarker Activity (AID 2283041); conditions: primary human bronchial epithelial cells; actives raise or lower the signal;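 note: tPA level quantified by ELISA one day after compound addition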
Method in brief: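 ELISA read-out of tPA on human primary bronchial epithelial cells, 24 h post-dosing; bidirectional fit vs DMSO negative control/baseline.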

[3] = read-out: Interleukin-8 (IL8), CXCL8 (gene 3576); assay: BSK_CASM3C_IL8: BioMAP Diversity Plus: CASM3C Assay for Interleukin-8 (IL8) Biomarker Activity (AID 2283042); conditions: primary human coronary artery smooth muscle cells; actives raise or lower the signal;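 note: IL-8 protein level quantified by ELISA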
[4] = read-out: Human Leukocyte Antigen - DR isotype (HLADR), HLA-DRA (gene 3122); assay: BSK_CASM3C_HLADR: BioMAP Diversity Plus: CASM3C Assay for Human Leukocyte Antigen - DR isotype (HLADR) Biomarker Activity (AID 2283043); conditions: primary human coronary artery smooth muscle cells; actives raise or lower the signal;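 note: cell-surface HLA-DR protein level quantified by ELISA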
[5] = read-out: Macrophage colony-stimulating factor (MCSF), CSF1 (gene 1435); assay: BSK_CASM3C_MCSF: BioMAP Diversity Plus: CASM3C Assay for Macrophage colony-stimulating factor (MCSF) Biomarker Activity (AID 2283044); conditions: primary human coronary artery smooth muscle cells; actives raise or lower the signal;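 note: M-CSF protein amount quantified by ELISA after 24 h exposure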
[6] = read-out: Low-density lipoprotein receptor (LDLR), LDLR (gene 3949); assay: BSK_CASM3C_LDLR: BioMAP Diversity Plus: CASM3C Assay for Low-density lipoprotein receptor (LDLR) Biomarker Activity (AID 2283045); conditions: primary human coronary artery smooth muscle cells; actives raise or lower the signal;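 note: LDLR protein level on the cell surface quantified by ELISA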
[7] = read-out: Monocyte Chemoattractant Protein-1 (MCP1), CCL2 (gene 6347); assay: BSK_CASM3C_MCP1: BioMAP Diversity Plus: CASM3C Assay for Monocyte Chemoattractant Protein-1 (MCP1) Biomarker Activity (AID 2283046); conditions: primary human coronary artery smooth muscle cells; actives raise or lower the signal;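 note: MCP-1 level quantified by ELISA 24 h after dosing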
[8] = BSK_CASM3C_Proliferation: Cell Proliferation Assessment in the BioMAP Diversity Plus: CASM3C Assay (AID 2283047); conditions: primary human coronary artery smooth muscle cells;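 note: sulforhodamine B total protein stain as relative cell number at 560 nm; sub-confluent cells exposed 48 h before staining; fitted both ways against DMSO so gain or loss of cell number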
[9] = read-out: Monokine induced gamma interferon (MIG), CXCL9 (gene 4283); assay: BSK_CASM3C_MIG: BioMAP Diversity Plus: CASM3C Assay for Monokine induced gamma interferon (MIG) Biomarker Activity (AID 2283048); conditions: primary human coronary artery smooth muscle cells; actives raise or lower the signal;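 note: MIG protein level measured by ELISA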
[10] = read-out: serum amyloid A (SAA), SAA1 (gene 6288); assay: BSK_CASM3C_SAA: BioMAP Diversity Plus: CASM3C Assay for serum amyloid A (SAA) Biomarker Activity (AID 2283049); conditions: primary human coronary artery smooth muscle cells; actives raise or lower the signal;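 note: SAA protein level quantified by ELISA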
[11] = BSK_CASM3C_SRB: Viability Assessment in the BioMAP Diversity Plus: CASM3C Assay (AID 2283050); conditions: primary human coronary artery smooth muscle cells;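 note: total protein by SRB staining as cytotoxicity measure in parallel cultures; cells exposed to compound for 24 h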
[12] = read-out: Thrombomodulin, THBD (gene 7056); assay: BSK_CASM3C_Thrombomodulin: BioMAP Diversity Plus: CASM3C Assay for Thrombomodulin Biomarker Activity (AID 2283051); conditions: primary human coronary artery smooth muscle cells; actives raise or lower the signal;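 note: thrombomodulin protein level measured by ELISA 24 h after dosing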
[13] = read-out: Tissue Factor, F3 (gene 2152); assay: BSK_CASM3C_TissueFactor: BioMAP Diversity Plus: CASM3C Assay for Tissue Factor Biomarker Activity (AID 2283052); conditions: primary human coronary artery smooth muscle cells; actives raise or lower the signal;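 note: cell surface tissue factor protein level read by ELISA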
[14] = read-out: Interferon-gamma inducible Protein 10 (IP10), CXCL10 (gene 3627); assay: BSK_hDFCGF_IP10: BioMAP Diversity Plus: hDFCGF Assay for Interferon-gamma inducible Protein 10 (IP10) Biomarker Activity (AID 2283053); conditions: primary human foreskin fibroblasts; actives raise or lower the signal
Method in brief: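 ELISA read-out of IP-10 (CXCL10) from primary human skin fibroblasts, 24 h after compound addition. Gain or loss of signal versus DMSO baseline, bidirectional curve fitting.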

[15] = read-out: Urokinase-type plasminogen activator receptor (uPAR), PLAUR (gene 5329); assay: BSK_CASM3C_uPAR: BioMAP Diversity Plus: CASM3C Assay for Urokinase-type plasminogen activator receptor (uPAR) Biomarker Activity (AID 2283054); conditions: primary human coronary artery smooth muscle cells; actives raise or lower the signal;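 note: cell-surface uPAR protein level quantified by ELISA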
[16] = read-out: Vascular cell adhesion molecule 1 (VCAM1), VCAM1 (gene 7412); assay: BSK_CASM3C_VCAM1: BioMAP Diversity Plus: CASM3C Assay for Vascular cell adhesion molecule 1 (VCAM1) Biomarker Activity (AID 2283055); conditions: primary human coronary artery smooth muscle cells; actives raise or lower the signal;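 note: VCAM-1 protein level quantified by ELISA on the cells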
[17] = read-out: Collagen III, COL3A1 (gene 1281); assay: BSK_hDFCGF_CollagenIII: BioMAP Diversity Plus: hDFCGF Assay for Collagen III Biomarker Activity (AID 2283056); conditions: primary human foreskin fibroblasts; actives raise or lower the signal
Method in brief: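 ELISA readout of Collagen III in human dermal (foreskin) fibroblasts, taken 24 h post-treatment. Gain or loss relative to DMSO vehicle fitted in both directions.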

[18] = read-out: Epidermal growth factor receptor (EGFR), EGFR (gene 1956); assay: BSK_hDFCGF_EGFR: BioMAP Diversity Plus: hDFCGF Assay for Epidermal growth factor receptor (EGFR) Biomarker Activity (AID 2283057); conditions: primary human foreskin fibroblasts; actives raise or lower the signal
Method in brief: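 ELISA readout of EGFR on human dermal fibroblasts (primary foreskin cells), 24 h post-dosing; bidirectional curve fit vs DMSO baseline, gain or loss of signal scored.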

[19] = read-out: Interleukin-8 (IL8), CXCL8 (gene 3576); assay: BSK_hDFCGF_IL8: BioMAP Diversity Plus: hDFCGF Assay for Interleukin-8 (IL8) Biomarker Activity (AID 2283058); conditions: primary human foreskin fibroblasts; actives raise or lower the signal
Method in brief: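 IL-8 levels read by ELISA at 24 hours after dosing human skin fibroblast cultures. Parallel SRB staining assessed overt cytotoxicity, and gain or loss of signal was fitted against DMSO control.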

[20] = BSK_hDFCGF_Proliferation: Cell Proliferation Assessment in the BioMAP Diversity Plus: hDFCGF Assay (AID 2283059); conditions: primary human foreskin fibroblasts;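 note: curves fitted for both rise and fall of signal versus DMSO baseline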
Method in brief: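 This proliferation readout used SRB total-protein staining of human foreskin fibroblasts […], normalized to DMSO with bidirectional curve fitting.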

Measured: AC50

CCOP(=S)(OCC)OC(Cl)C(Cl)(Cl)Cl (configuration not stated)
active: [1] 20 µM | [8] 37 µM | [12] 11.4 µM | [14] 26.3 µM | [17] 11.1 µM
inactive: [2] | [3] | [4] | [5] | [6] | [7] | [9] | [10] | [11] | [13] | [15] | [16] | [18] | [19] | [20]

CN(C)C(=O)Nc1cccc(C(F)(F)F)c1
inactive: [1] | [2] | [3] | [4] | [5] | [6] | [7] | [8] | [9] | [10] | [11] | [12] | [13] | [14] | [15] | [16] | [17] | [18] | [19] | [20]

CN(C)[C@@H]1C(=O)C(C(N)=O)=C(O)[C@@]2(O)C(=O)C3=C(O)c4c(O)cccc4[C@@](C)(O)[C@H]3[C@H](O)[C@@H]12
active: [8] 28.7 µM and 11 µM | [14] 29.9 µM | [20] 19.6 µM and 13.9 µM
inactive: [1] | [2] | [3] | [4] | [5] | [6] | [7] | [9] | [10] | [11] | [12] | [13] | [14] | [15] | [16] | [17] | [18] | [19] | [20]

CCNc1nc(Cl)nc(NC(C)(C)C#N)n1
active: [4] 9.89 µM | [12] 3.97 µM | [15] 30.8 µM | [20] 12.2 µM
inactive: [1] | [2] | [3] | [5] | [6] | [7] | [8] | [9] | [10] | [11] | [13] | [14] | [16] | [17] | [18] | [19]

Cc1ccn2nc(S(=O)(=O)Nc3c(F)cccc3F)nc2n1
inactive: [1] | [2] | [3] | [4] | [5] | [6] | [7] | [8] | [9] | [10] | [11] | [12] | [13] | [14] | [15] | [16] | [17] | [18] | [19] | [20]

CCCSP(=O)(OCC)SCCC
inactive: [1] | [2] | [3] | [4] | [5] | [6] | [7] | [8] | [9] | [10] | [11] | [12] | [13] | [14] | [15] | [16] | [17] | [18] | [19] | [20]

C[Si](Cn1cncn1)(c1ccc(F)cc1)c1ccc(F)cc1
active: [12] 7.8 µM
inactive: [1] | [2] | [3] | [4] | [5] | [6] | [7] | [8] | [9] | [10] | [11] | [13] | [14] | [15] | [16] | [17] | [18] | [19] | [20]

CC(C)[C@H](C(=O)O[C@H](C#N)c1cccc(Oc2ccccc2)c1)c1ccc(Cl)cc1
active: [8] 9.47 µM | [12] 4.81 µM | [20] 3.36 µM
inactive: [1] | [2] | [3] | [4] | [5] | [6] | [7] | [9] | [10] | [11] | [13] | [14] | [15] | [16] | [17] | [18] | [19]

Cc1nn(-c2cc(NS(C)(=O)=O)c(Cl)cc2Cl)c(=O)n1C(F)F
inactive: [1] | [2] | [3] | [4] | [5] | [6] | [7] | [8] | [9] | [10] | [11] | [12] | [13] | [14] | [15] | [16] | [17] | [18] | [19] | [20]

CCCCOC(=O)c1ccccc1C(=O)O
inactive: [1] | [2] | [3] | [4] | [5] | [6] | [7] | [8] | [9] | [10] | [11] | [12] | [13] | [14] | [15] | [16] | [17] | [18] | [19] | [20]

CC(C)N(C(=O)SCC(Cl)=C(Cl)Cl)C(C)C
active: [5] 34.4 µM | [8] 37.1 µM | [11] 32.4 µM | [12] 20 µM | [14] 34 µM | [17] 30.5 µM | [18] 28.4 µM | [19] 33.6 µM | [20] 36.6 µM
inactive: [1] | [2] | [3] | [4] | [6] | [7] | [9] | [10] | [13] | [15] | [16]

FC(F)C(F)(F)OCC(Cn1cncn1)c1ccc(Cl)cc1Cl (configuration not stated)
active: [14] 27.8 µM | [20] 5.24 µM
inactive: [1] | [2] | [3] | [4] | [5] | [6] | [7] | [8] | [9] | [10] | [11] | [12] | [13] | [15] | [16] | [17] | [18] | [19]
